Shown are actives, neighbours in structure and some others; about 17% of the full set was active somewhere.
DT40 TDP1 CPT – qHTS for Inhibitors of human tyrosyl-DNA phosphodiesterase 1 (TDP1): qHTS in cells in presence of CPT; chicken DT40 Tdp1-/-;hTDP1 cells + 20 nM CPT, ATP luminescence, 48 h; Potency, µM (series often up to 46.2 µM), for the others: top-dose activity change, negative = growth inhibition, hits mostly inhibitors; hit rate 12% among 420,000; AID 686979, 2013; also: % is scaled to controls: 0 for no effect and ±100 for the full control effect; nearly all actives have a fitted effect of over 55% in size
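Cell growth measured by CellTiter-Glo luminescence after a minimum 48 h, 37 C compound exposure with 20 nM CPT in Tdp1-knockout DT40 cells stably expressing hTDP1, seeded 400/well; qHTS titration format.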
TDP1 cell noCPT – qHTS for Inhibitors of human tyrosyl-DNA phosphodiesterase 1 (TDP1): qHTS in cells in absence of CPT; DT40 Tdp1-/- hTDP1 cells, no CPT, ATP luminescence, 48 h; Potency, µM (highest dose often 46.2 µM), for inactives: at the highest dose activity change, negative = growth inhibition, actives largely listed as inhibitors; hit rate 15% among 420,000; also: % is scaled to controls: 0 for no effect and ±100 for the full control effect; nearly all actives have a fitted effect of over 55% in size
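DT40 Tdp1-/-;hTDP1 cells, no CPT (DMSO vehicle only), 400 cells/well; compounds pin-transferred; ≥48 hr, 37 °C; CellTiter-Glo 30 min RT dark, luminescence read.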
ATXN viability – Viability Counterscreen for Primary qHTS for Inhibitors of ATXN expression | S2 cells (HEK-293 line with an ATXN2-luciferase reporter) viability, CellTiter-Fluor protease fluorescence, 24 h | Potency, µM (series often up to 56.7 µM), most hits filed as cytotoxic | hit rate 0.49% among 400,000; also: nearly all actives have a fitted effect of over 40% in size
ATXN2 expr inh – Primary qHTS for Inhibitors of ATXN expression | HEK-293 ATXN2-luciferase reporter, luminescence, 24 h | Potency, µM (top dose mostly 57 µM), without a hit: at the top dose activity change, negative = inhibition, most hits filed as inhibitors | hit rate 0.72% among 360,000 | AID 1745845, 2022; also: % is scaled to controls: 0 for no effect and ±100 for the full control effect; nearly all actives have a fitted effect of over 55% in size
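ATXN2-luciferase reporter cells (luciferase flanked by upstream and downstream ATXN2 gene portions) were treated 24 h at 37 °C with compounds at up to 57 uM. SteadyGlo luminescence gave expression; GF-AFC fluorescence gave viability.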
HepG2 viability – qHTS for Inhibitors of TGF-b: Cytotox Counterscreen | hit rate 0.76% among 410,000 | HepG2 CAGA-GFP viability, ATP luminescence, 18 h | Potency, µM (doses to about 46.1 µM), for the others: top-dose activity change, negative = cytotoxicity, most hits filed as cytotoxic
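CellTiter-Glo luminescence gave cytotoxicity after 18 hours at 37 degrees C. The cells were HepG2 CAGA-GFP in 1% FBS DMEM, stimulated with 500 pg/mL TGF-beta after compound addition. %Activity was normalised to no-cell wells (complete cell-killing) and DMSO (no toxicity), and curves were fitted and classified.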
TGFb SMAD3 inh – qHTS for Inhibitors of TGF-b. HepG2 CAGA-GFP TGF-b/SMAD3 reporter, GFP fluorescence, 18 h; TGF-beta stimulated, 500 pg/mL final. Potency, µM (highest dose often 46.1 µM), for inactives: at the highest dose activity, negative = inhibition, usual class: inhibitors. hit rate 1.2% among 410,000. AID 588855, 2011; also: % is scaled to controls: 0 for no effect and ±100 for the full control effect; nearly all actives have a fitted effect of over 65% in size
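GFP signal (ex488/em500-530) from TGF-beta-stimulated HEPG2 CAGA-GFP cells, 500 pg/mL final, 18 h at 37 degrees C in DMEM plus 1% FBS, normalized to unstimulated and DMSO-stimulated controls.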
Numbers without * were called inactive; i = inactive; ? = inconclusive; · = no result given. Calls follow the shape of the dose curve; as a rule, active = well fitted curve in the direction sought with a large enough effect; inconclusive = small, poorly fitted or top-dose-only effect, or another doubt; inactive = no such curve, though single readings can be large; an effect the other way counts as inactive or inconclusive. Potency is read from the fitted curve at half-maximal effect.

SMILES	DT40 TDP1 CPT	TDP1 cell noCPT	ATXN viability	ATXN2 expr inh	HepG2 viability	TGFb SMAD3 inh
CC(C)c1ccc2c(c1)C(N1CCN(C)CC1)Cc1cccnc1S2 (centres undefined)	?	-93%	?	-30%	-12%	22%
O=C(c1ccc(Cl)c(Cl)c1)N1CCC(=O)N(C(COCc2cccc(C(F)(F)F)c2)Cc2ccccc2)CC1 (centres undefined)	?	?	?	?	-27%	?
Cn1cccc/c1=N\c1cccc[n+]1C	1.5µM*	1µM*	i	·	-8%	-31%
Cc1cc(N/N=C/c2c(O)ccc3ccccc23)nc(-c2ccccc2O)n1	8.2µM*	2.6µM*	i	?	-20%	0%
C#CCOCCOCCOCCNc1nc(N2CCN(C(=O)C(Cc3cc4ccccc4[nH]3)n3cc(C(N)Cc4ccc(O)cc4)nn3)CC2)nc(N2CCN(C(=O)C(Cc3cc4ccccc4[nH]3)n3cc(C(N)Cc4ccc(O)cc4)nn3)CC2)n1 (centres undefined)	13%	3%	32µM*	?	1%	-16%
O=C(CN1CCSc2ccccc21)N1CCN(c2cccc(Cl)c2)CC1	·	·	i	4%	2%	2%
CCCC12CN3CC(C)(CN(C1)C3c1ccc(CC)cc1)C2=O (centres undefined)	?	4.6µM*	i	-1%	9%	2%
O=C(C[n+]1cccc2cc(Cl)ccc21)c1ccc2ccccc2c1	5µM*	4µM*	·	·	-86%	2%
CN(C)CCCN(C(=O)c1ccc2c(c1)CCCC2)c1nc2cc3c(cc2s1)OCO3	?	?	i	?	-45%	?
O=C(Cc1ccccc1)Nc1c(C(=O)Nc2ccccc2F)oc2ccccc12	?	?	i	-6%	5%	10%
CCc1ccccc1S(=O)(=O)Cc1ccc(C(=O)NCCc2ccc(C)cc2)o1	?	29µM*	?	?	-21%	-14%
COc1ccc(-n2ncc3c2CC(C)(C)CC3NC(=O)CN2CCOC2=O)cc1 (centres undefined)	-49%	?	i	9%	-27%	?
CC(C)n1cnc2c(NCc3ccccc3)nc(NCc3ccccc3)nc21	?	?	i	-10%	-49%	?
CCOc1ccc(CN(C)CC(=O)c2c(N)n(Cc3ccccc3)c(=O)n(CC)c2=O)cc1OC	?	-40%	i	1%	3%	24%
Cc1noc(C)c1CSc1nc2ccccc2nc1NS(=O)(=O)c1ccc(Cl)cc1	15µM*	12µM*	i	-26%	-46%	7.9µM*
O=C(Nc1cc(-c2ccccc2F)nn1-c1ccccc1)c1ccccc1Br	18µM*	21µM*	i	13%	-21%	-10%
COc1ccccc1CN(C)C(=O)c1cccc(S(=O)(=O)N2CCCc3ccccc32)c1	?	12µM*	?	-33%	-36%	0%
BrC(/C=N/Nc1nc(N2CCOCC2)nc(N2CCOCC2)n1)=C/c1ccccc1	16µM*	21µM*	i	-12%	-72%	?
Cc1ccc(Nc2nc(N3CCOCC3)nc(N3CCOCC3)n2)cc1C	13µM*	13µM*	i	·	-30%	32%
CN(C)c1ccc(N=Nc2ccccc2C(=O)OCC(=O)NC2CCCC2)cc1	26µM*	?	·	-3%	-69%	?
CN(C[C@H](Cc1ccccc1)N(C[C@H](Cc1ccccc1)N(CCc1cc(C(F)(F)F)cc(C(F)(F)F)c1)N=O)N=O)N=O	?	21µM*	i	4%	5%	?
COc1ccc2c(c1)c(C(=O)CN1CCN(C(=O)c3ccco3)CC1)c(C)n2C	-20%	?	i	2%	-2%	5%
c1csc(CNc2ncnc3sccc23)c1	5.2µM*	5.2µM*	i	-14%	1%	-20%
CC(C)CC1NC(=S)N(C2CCCCC2)C1=O (centres undefined)	8.2µM*	15µM*	i	-13%	-9%	-3%
COCCCn1c(=O)c2sccc2n(Cc2ccccc2)c1=O	-19%	-19%	i	2%	-10%	-5%
SMILES	DT40 TDP1 CPT	TDP1 cell noCPT	ATXN viability	ATXN2 expr inh	HepG2 viability	TGFb SMAD3 inh
O=C1CC(c2nnc(Cc3cccc(Cl)c3)o2)CN1c1ccccc1 (centres undefined)	1%	-7%	i	-10%	-11%	-11%
Cc1ccc(S(=O)(=O)CCC(=O)OCC(=O)NC(=O)c2ccccc2)cc1	3%	-1%	?	-2%	2%	15%
CC1(C(=O)NS(=O)(=O)C2CC2)CCCN(C(=O)c2ccc3ccccc3c2)C1 (centres undefined)	0.52µM*	0.26µM*	i	6%	9%	5%
Cc1nn(Cc2ccc(Cl)c(Cl)c2)c(C)c1NC(=O)c1sc2ccccc2c1Cl	?	15µM*	?	-33%	-25%	?
Cc1ccc(C(=O)N2CCC(C(N)=O)CC2)cc1NC(=O)c1nsc2ccccc12	?	?	i	7%	-3%	0%
Cc1ccc(NC(=O)C2CCCN(c3nc4ccccc4s3)C2)c(C)c1 (centres undefined)	-27%	-27%	i	3%	0%	10%
O=C(CN1C(=O)S/C(=C\c2ccccc2F)C1=O)Nc1ccccc1O	-21%	-9%	i	0%	-47%	?
COCCNC(=O)C1(C)CCCN(C(=O)c2ccc3c(c2)OCO3)C1 (centres undefined)	-3%	0%	i	14%	1%	28%
CCC(=O)Nc1nc(C)c(-c2csc(Nc3ccc(C(=O)O)cc3)n2)s1	-1%	-26%	i	6%	-20%	12%
CN(C[C@H](Cc1ccccc1)N(C[C@H](Cc1cccc2ccccc12)N(CCc1ccccc1)N=O)N=O)N=O	?	?	i	5%	3%	-16%
CC1=C(c2ccc(C)cc2)S(=O)(=O)N(Cc2ccc(C(=O)Nc3ccccc3C)cc2)C1=O	7.3µM*	8.2µM*	·	·	-8%	0%
COc1cc(C)c(CN2CCC3(CCC(CNC(=O)c4ccnn4C)O3)CC2)cc1C (centres undefined)	16µM*	-28%	i	·	·	·
